Binding signal data for one sequence are collected here from article PMC7862700, “An all-to-all approach to the identification of sequence-specific readers for epigenetic DNA modifications on cytosine”.

What all share (experiment): DAPPL (digital affinity profiling via proximity ligation, sequencing); 10 mM Tris-HCl pH 7.5, 50 mM NaCl, 1 mM DTT, 4% glycerol, room temperature, 30 min; GST-TFs on glutathione beads, 16-mer random dsDNA library, 0.1% formaldehyde crosslink after washing; high values mean tight binding
In test [1] the target is T1, FEV (Homo sapiens, UniProt Q99581 1-238).
T1 sequence: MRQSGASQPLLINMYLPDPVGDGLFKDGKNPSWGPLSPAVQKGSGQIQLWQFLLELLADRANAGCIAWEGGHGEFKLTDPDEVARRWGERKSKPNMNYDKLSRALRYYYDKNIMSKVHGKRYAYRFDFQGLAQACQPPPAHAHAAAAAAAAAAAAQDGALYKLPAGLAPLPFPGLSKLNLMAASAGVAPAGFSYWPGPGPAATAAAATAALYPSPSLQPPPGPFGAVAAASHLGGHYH
Conditions: protein: recombinant; tags: N-terminal GST; dsDNA, one strand shown. Put shortly:
(§1)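 Binding signal is given per hexamer as its read frequency for a factor divided by its frequency in the tag-only sample. GST-fused human transcription factors were expressed in yeast, captured on glutathione beads, barcoded with DNA and pooled with that sample, then incubated with 200 nmole of a 16-mer random double-stranded DNA library in Tris/NaCl/DTT/glycerol buffer for 30 min at room temperature. The pools were then washed, crosslinked, proximity-ligated, amplified by PCR and sequenced on an Illumina NextSeq500.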

For test [2], the target named is ETV5 (Homo sapiens, UniProt P41161 1-510). Conditions: protein: recombinant; tags: N-terminal GST; dsDNA, one strand shown. Put shortly: as §1
ETV5, sequence (P41161 whole entry): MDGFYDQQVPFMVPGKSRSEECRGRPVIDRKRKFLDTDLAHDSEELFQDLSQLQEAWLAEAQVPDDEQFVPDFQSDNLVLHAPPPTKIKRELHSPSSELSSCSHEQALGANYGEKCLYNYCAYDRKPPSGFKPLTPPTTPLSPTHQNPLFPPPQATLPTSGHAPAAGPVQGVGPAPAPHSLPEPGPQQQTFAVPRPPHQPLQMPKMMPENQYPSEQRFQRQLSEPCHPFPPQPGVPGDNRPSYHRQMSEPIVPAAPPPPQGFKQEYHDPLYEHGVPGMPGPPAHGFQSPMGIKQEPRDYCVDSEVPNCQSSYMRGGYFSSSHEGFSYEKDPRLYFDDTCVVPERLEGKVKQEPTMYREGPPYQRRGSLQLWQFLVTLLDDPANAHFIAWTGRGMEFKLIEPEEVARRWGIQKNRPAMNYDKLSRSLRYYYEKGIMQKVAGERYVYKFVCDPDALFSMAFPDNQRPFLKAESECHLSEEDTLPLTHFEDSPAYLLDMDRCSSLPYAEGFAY
Test [3] has as its target HSF1 (Homo sapiens, UniProt Q00613 1-529). The note with it: protein: recombinant; tags: N-terminal GST; chain copies: 3; dsDNA, one strand shown. Put shortly:
as §1

Test [4] concerns the target T2, SPIC (Homo sapiens, UniProt Q8N5J4 1-248).
T2 sequence: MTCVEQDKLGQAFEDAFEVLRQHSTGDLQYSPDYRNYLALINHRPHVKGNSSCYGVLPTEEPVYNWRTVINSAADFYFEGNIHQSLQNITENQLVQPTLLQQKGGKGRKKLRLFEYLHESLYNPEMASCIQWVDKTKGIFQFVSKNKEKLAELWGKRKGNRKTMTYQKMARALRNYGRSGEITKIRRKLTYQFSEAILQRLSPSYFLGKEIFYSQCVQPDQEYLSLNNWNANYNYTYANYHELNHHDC
The note with it: protein: recombinant; tags: N-terminal GST; dsDNA, one strand shown. Put shortly:
as §1

Test [5] deals with ELF4 (Homo sapiens, UniProt Q99607 1-663). The note with it: protein: recombinant; tags: N-terminal GST; dsDNA, one strand shown. Put shortly:
as §1

The target of test [6] is T3, ELK4 (Homo sapiens, UniProt P28324-2 1-405).
T3 sequence: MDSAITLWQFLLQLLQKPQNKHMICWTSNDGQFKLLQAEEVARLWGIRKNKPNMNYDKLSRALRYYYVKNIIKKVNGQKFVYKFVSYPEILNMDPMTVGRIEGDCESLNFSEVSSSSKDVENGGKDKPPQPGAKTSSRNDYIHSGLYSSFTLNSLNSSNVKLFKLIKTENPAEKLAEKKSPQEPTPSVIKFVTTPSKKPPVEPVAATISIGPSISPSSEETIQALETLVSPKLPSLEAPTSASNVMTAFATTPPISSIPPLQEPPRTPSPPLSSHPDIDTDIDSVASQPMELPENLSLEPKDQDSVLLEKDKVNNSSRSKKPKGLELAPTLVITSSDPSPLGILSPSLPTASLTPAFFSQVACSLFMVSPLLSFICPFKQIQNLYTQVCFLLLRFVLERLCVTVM
The note with it: protein: recombinant; tags: N-terminal GST; dsDNA, one strand shown. A digest of the protocol: as §1

The target of test [7] is T4, ETV2 (Homo sapiens, UniProt O00321 1-342).
T4 sequence: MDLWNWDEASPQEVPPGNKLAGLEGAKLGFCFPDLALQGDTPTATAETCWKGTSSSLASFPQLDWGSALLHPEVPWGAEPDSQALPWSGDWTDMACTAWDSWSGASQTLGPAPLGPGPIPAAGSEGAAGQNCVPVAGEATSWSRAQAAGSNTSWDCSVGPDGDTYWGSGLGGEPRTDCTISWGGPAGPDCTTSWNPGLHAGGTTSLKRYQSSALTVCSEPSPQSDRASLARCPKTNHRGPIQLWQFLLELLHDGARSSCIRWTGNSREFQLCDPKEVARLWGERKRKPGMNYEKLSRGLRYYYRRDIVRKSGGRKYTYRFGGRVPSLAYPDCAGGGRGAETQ
The note with it: protein: recombinant; tags: N-terminal GST; dsDNA, one strand shown. A digest of the protocol:
as §1

Test [8] concerns the target T5, ELF3 (Homo sapiens, UniProt P78545 1-371).
T5 sequence: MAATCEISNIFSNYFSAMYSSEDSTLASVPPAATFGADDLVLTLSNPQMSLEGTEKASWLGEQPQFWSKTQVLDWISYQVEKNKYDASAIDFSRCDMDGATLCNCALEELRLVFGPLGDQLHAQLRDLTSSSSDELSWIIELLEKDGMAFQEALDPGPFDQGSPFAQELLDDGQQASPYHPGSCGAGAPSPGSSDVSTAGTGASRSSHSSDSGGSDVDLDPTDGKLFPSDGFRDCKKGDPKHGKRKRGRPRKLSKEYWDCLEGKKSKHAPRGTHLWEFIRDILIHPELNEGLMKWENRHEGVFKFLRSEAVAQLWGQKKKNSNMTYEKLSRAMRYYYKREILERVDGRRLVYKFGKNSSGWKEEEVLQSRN
Conditions: protein: recombinant; tags: N-terminal GST; dsDNA, one strand shown. Put shortly:
as §1

Test [9] addresses CRX (Homo sapiens, UniProt O43186 1-299). The note with it: protein: recombinant; tags: N-terminal GST; dsDNA, one strand shown. A digest of the protocol:
as §1

Test [10] deals with ETV1 (Homo sapiens, UniProt P50549 1-477). Conditions: protein: recombinant; tags: N-terminal GST; dsDNA, one strand shown. Put shortly: as §1
ETV1, sequence (P50549 whole entry): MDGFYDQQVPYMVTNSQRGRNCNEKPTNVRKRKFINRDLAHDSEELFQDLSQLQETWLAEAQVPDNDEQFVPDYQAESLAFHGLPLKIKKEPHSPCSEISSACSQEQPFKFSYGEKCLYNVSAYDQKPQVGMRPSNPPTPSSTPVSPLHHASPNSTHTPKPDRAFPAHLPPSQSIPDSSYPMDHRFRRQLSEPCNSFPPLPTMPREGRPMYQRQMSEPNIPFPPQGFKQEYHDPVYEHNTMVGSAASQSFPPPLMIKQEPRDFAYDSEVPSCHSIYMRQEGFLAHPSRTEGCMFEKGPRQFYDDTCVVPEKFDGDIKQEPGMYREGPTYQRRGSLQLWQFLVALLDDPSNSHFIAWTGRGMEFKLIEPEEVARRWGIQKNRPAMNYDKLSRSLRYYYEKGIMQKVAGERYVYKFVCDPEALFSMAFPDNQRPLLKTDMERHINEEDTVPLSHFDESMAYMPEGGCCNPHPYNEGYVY
For test [11], the target named is T6, ERF (Homo sapiens, UniProt P50548 1-548).
T6 sequence: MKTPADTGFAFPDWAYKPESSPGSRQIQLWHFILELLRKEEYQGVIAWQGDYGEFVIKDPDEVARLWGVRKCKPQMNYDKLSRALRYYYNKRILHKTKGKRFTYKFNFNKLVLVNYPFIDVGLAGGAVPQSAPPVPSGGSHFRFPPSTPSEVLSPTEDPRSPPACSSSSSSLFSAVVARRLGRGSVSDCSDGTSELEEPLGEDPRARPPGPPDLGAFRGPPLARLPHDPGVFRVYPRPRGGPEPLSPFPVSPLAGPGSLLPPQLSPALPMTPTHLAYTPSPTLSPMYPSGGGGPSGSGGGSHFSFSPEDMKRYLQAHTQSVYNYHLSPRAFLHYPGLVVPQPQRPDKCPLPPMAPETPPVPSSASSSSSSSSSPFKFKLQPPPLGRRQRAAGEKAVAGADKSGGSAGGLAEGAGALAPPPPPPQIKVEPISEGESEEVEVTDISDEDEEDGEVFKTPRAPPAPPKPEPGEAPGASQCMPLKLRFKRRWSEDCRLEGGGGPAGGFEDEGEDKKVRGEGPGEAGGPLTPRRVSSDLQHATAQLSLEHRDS
The note with it: protein: recombinant; tags: N-terminal GST; dsDNA, one strand shown. A digest of the protocol: as §1

Test [12] concerns the target T7, ETV3L (Homo sapiens, UniProt Q6ZN32 1-361).
T7 sequence: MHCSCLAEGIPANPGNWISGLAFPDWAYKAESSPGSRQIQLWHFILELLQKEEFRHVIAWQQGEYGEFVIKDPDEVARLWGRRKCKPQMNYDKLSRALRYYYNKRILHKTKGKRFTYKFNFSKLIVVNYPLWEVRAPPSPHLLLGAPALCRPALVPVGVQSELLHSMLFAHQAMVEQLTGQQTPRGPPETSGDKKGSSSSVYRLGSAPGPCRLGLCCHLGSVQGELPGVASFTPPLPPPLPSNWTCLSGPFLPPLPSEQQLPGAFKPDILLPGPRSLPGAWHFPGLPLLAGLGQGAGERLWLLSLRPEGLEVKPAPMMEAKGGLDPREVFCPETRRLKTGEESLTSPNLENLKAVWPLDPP
Conditions: protein: recombinant; tags: N-terminal GST; dsDNA, one strand shown. Put shortly:
as §1

In test [13] the target is T8, ETS2 (Homo sapiens, UniProt P15036 1-469).
T8 sequence: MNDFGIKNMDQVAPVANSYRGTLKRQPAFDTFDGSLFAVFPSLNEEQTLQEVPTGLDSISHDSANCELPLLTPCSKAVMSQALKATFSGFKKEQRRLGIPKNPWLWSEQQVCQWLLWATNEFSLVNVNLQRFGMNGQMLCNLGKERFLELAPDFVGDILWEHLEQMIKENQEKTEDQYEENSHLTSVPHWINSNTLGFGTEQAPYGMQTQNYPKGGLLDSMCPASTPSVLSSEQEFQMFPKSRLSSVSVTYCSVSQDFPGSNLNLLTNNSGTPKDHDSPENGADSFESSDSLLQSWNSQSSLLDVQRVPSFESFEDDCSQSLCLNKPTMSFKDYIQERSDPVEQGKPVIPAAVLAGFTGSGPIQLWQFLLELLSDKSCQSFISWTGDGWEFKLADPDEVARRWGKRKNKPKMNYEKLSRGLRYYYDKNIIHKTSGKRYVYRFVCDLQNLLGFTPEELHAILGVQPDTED
Conditions: protein: recombinant; tags: N-terminal GST; dsDNA, one strand shown. Put shortly:
as §1

The target of test [14] is T9, SPDEF (Homo sapiens, UniProt O95238 1-335).
T9 sequence: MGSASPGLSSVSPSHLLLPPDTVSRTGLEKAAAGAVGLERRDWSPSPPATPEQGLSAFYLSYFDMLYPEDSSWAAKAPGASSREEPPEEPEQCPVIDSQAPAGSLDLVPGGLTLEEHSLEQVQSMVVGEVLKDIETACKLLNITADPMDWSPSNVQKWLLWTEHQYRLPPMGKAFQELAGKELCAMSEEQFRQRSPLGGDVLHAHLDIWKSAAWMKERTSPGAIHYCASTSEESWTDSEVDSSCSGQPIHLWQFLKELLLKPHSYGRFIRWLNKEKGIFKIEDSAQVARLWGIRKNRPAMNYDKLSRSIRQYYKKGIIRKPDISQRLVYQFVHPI
The note with it: protein: recombinant; tags: N-terminal GST; dsDNA, one strand shown. A digest of the protocol:
as §1

Test [15] deals with T10, ETV7 (Homo sapiens, UniProt Q9Y603 1-341).
T10 sequence: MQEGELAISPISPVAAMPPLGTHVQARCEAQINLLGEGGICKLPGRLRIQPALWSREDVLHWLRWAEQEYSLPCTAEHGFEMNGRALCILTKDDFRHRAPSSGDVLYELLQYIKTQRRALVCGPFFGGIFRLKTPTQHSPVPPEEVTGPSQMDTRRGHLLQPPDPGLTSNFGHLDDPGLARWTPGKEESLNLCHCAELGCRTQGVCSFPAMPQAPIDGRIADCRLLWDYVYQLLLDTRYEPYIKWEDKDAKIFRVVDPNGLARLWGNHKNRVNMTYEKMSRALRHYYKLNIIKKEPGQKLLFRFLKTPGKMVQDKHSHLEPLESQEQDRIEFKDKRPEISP
The note with it: protein: recombinant; tags: N-terminal GST; dsDNA, one strand shown. Put shortly: as §1

Test [16] deals with T11, ELF5 (Homo sapiens, UniProt Q9UKW6-2 1-255).
T11 sequence: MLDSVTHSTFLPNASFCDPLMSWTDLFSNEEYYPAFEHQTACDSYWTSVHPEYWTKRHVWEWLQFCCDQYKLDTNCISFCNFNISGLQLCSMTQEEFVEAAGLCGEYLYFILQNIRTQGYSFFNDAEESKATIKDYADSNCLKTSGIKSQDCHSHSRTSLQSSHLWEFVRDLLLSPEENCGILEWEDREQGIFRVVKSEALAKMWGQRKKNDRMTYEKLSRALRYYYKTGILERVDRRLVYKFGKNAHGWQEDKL
Conditions: protein: recombinant; tags: N-terminal GST; dsDNA, one strand shown. A digest of the protocol: as §1

Test [17] addresses T12, ETV3 (Homo sapiens, UniProt P41162-2 1-143).
T12 sequence: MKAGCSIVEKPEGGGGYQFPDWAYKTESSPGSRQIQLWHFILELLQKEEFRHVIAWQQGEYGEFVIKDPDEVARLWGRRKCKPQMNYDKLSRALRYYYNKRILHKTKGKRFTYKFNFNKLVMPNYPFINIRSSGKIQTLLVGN
The note with it: protein: recombinant; tags: N-terminal GST; dsDNA, one strand shown. A digest of the protocol: as §1

In test [18] the target is ETV6 (Homo sapiens, UniProt P41212 1-452). The note with it: protein: recombinant; tags: N-terminal GST; dsDNA, one strand shown. Put shortly: as §1
ETV6, sequence (P41212 whole entry): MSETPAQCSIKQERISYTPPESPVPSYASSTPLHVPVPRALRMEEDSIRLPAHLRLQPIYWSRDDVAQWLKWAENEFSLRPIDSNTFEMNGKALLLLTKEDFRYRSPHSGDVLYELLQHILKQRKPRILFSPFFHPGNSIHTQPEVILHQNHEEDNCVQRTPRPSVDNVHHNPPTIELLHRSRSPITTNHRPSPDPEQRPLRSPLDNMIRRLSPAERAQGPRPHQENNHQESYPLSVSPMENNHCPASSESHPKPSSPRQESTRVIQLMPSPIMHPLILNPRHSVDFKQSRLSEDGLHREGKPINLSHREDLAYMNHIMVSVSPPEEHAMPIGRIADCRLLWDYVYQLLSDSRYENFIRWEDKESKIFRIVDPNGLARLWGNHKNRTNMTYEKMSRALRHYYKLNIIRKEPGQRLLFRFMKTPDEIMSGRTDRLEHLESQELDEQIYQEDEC

ELF4, sequence (Q99607 whole entry): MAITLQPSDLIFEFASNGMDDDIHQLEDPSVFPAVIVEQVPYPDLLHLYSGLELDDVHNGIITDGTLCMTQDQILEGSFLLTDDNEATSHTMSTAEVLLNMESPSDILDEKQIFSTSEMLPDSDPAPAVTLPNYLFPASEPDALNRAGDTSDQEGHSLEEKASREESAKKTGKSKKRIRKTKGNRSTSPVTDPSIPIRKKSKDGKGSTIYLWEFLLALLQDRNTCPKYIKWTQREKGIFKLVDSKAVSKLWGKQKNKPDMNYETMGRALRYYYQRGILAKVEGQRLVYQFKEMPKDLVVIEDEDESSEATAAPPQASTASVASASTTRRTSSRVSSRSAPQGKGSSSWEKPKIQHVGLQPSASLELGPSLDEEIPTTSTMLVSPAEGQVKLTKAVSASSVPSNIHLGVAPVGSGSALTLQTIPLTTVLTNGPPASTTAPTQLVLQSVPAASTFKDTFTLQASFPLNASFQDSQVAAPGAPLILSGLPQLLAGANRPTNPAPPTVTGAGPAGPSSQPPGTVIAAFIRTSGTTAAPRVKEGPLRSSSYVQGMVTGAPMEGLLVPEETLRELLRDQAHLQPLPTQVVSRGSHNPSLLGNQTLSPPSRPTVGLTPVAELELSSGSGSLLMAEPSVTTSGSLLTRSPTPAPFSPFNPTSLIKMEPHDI
HSF1, sequence (Q00613 whole entry): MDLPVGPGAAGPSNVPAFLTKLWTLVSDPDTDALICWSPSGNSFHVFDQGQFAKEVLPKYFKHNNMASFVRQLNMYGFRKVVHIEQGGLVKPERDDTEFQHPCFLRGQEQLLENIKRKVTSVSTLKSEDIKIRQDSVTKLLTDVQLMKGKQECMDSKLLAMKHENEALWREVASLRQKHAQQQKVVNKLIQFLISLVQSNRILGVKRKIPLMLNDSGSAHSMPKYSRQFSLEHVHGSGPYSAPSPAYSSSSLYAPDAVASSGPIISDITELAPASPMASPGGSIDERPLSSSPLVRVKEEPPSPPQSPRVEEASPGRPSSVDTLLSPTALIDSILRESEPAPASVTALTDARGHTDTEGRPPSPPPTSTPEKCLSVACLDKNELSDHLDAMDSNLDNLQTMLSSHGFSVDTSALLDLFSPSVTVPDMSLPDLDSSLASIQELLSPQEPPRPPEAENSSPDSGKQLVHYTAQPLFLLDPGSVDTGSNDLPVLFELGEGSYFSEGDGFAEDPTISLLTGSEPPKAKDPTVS
CRX, sequence (O43186 whole entry): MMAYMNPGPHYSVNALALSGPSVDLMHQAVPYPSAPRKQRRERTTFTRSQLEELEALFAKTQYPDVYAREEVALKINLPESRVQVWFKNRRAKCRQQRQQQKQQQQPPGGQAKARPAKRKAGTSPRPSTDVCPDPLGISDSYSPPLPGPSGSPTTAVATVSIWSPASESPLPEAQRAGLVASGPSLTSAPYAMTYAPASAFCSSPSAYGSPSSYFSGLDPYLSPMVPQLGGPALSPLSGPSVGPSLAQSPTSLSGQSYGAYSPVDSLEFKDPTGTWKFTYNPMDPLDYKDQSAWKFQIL

Turning to CAAAAT, the binding signal in [1] is 1.17 fold enrichment (6-mer frequency, TF over GST control); in test [2], 1.22 fold enrichment (6-mer frequency, TF over GST control); in [3] it was 1.2 fold enrichment (6-mer frequency, TF over GST control); in test [4], 1.16 fold enrichment (6-mer frequency, TF over GST control); in test [5] it was 1.25 fold enrichment (6-mer frequency, TF over GST control); in [6], 1.23 fold enrichment (6-mer frequency, TF over GST control). Further, the binding signal in [7] was 1.28 fold enrichment (6-mer frequency, TF over GST control); in test [8], 1.2 fold enrichment (6-mer frequency, TF over GST control); in [9], 1.22 fold enrichment (6-mer frequency, TF over GST control); in test [10], 1.25 fold enrichment (6-mer frequency, TF over GST control); in test [11], 1.33 fold enrichment (6-mer frequency, TF over GST control); in test [12], 1.19 fold enrichment (6-mer frequency, TF over GST control). Besides, the binding signal in test [13] is 1.2 fold enrichment (6-mer frequency, TF over GST control); in test [14] it was 1.1 fold enrichment (6-mer frequency, TF over GST control); in test [15], 1.28 fold enrichment (6-mer frequency, TF over GST control); in test [16], 1.13 fold enrichment (6-mer frequency, TF over GST control); in [17] it was 1.12 fold enrichment (6-mer frequency, TF over GST control); in test [18], 1.26 fold enrichment (6-mer frequency, TF over GST control).
